In general, ΔTm refers to the change in melting temperature against a reference sample.

The source of these data is ChEMBL document CHEMBL5724796, “Tm Shift (DSF) assay results for EUbOPEN Chemogenomics Library” (2024).

What all share (details): Compound concentration 20.0 uM
Test [1] has as its target Tyrosine-protein kinase ABL1 (Homo sapiens) (UniProt P00519).
In test [2] the target is Bromodomain-containing protein 4 (Homo sapiens) (UniProt O60885).
The target of test [3] is Cyclin-dependent kinase 2 (Homo sapiens) (UniProt P24941).
In test [4] the target is Casein kinase I isoform delta (Homo sapiens) (UniProt P48730).
Chain of Casein kinase I isoform delta (Homo sapiens) (P48730 whole entry, looked up, canonical isoform): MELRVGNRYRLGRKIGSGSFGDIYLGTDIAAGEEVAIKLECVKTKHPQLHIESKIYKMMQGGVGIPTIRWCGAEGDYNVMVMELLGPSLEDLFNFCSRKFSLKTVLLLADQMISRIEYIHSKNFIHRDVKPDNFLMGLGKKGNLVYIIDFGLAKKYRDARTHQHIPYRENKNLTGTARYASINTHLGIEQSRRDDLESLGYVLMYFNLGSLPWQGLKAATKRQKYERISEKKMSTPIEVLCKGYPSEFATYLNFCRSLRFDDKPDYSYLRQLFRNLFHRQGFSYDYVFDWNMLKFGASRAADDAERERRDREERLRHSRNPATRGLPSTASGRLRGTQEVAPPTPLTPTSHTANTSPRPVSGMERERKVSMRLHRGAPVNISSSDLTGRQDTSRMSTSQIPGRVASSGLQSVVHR
Test [5] addresses Glycogen synthase kinase-3 beta (Homo sapiens) (UniProt P49841).
The target of test [6] is Mitogen-activated protein kinase 1 (Homo sapiens) (UniProt P28482).
Chain of Mitogen-activated protein kinase 1 (Homo sapiens) (P28482 whole entry): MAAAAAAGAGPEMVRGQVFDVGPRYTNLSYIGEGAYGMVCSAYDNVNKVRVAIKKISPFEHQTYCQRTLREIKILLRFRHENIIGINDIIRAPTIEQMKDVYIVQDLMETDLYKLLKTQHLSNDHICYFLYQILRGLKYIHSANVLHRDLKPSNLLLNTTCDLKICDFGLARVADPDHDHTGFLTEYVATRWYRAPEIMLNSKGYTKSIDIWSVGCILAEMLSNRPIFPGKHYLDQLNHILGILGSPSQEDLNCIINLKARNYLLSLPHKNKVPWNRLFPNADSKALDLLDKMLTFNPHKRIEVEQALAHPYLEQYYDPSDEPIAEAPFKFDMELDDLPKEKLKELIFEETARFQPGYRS
Test [7] deals with T1, Aurora kinase A (Homo sapiens) (UniProt O14965).
T1 sequence (whole entry): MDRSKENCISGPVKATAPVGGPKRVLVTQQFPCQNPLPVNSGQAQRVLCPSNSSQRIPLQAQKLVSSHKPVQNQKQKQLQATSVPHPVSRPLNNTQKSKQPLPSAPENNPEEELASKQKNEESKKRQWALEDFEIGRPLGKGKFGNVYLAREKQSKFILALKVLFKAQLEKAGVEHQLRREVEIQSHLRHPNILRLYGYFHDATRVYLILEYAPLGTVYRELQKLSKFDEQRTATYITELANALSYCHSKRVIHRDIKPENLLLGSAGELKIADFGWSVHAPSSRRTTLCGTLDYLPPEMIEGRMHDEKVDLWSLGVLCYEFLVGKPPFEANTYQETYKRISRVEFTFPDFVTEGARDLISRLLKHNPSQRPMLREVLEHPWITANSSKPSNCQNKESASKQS

The target in test [8] is T2, Transcription intermediary factor 1-alpha (Homo sapiens) (UniProt O15164).
T2 sequence (whole entry): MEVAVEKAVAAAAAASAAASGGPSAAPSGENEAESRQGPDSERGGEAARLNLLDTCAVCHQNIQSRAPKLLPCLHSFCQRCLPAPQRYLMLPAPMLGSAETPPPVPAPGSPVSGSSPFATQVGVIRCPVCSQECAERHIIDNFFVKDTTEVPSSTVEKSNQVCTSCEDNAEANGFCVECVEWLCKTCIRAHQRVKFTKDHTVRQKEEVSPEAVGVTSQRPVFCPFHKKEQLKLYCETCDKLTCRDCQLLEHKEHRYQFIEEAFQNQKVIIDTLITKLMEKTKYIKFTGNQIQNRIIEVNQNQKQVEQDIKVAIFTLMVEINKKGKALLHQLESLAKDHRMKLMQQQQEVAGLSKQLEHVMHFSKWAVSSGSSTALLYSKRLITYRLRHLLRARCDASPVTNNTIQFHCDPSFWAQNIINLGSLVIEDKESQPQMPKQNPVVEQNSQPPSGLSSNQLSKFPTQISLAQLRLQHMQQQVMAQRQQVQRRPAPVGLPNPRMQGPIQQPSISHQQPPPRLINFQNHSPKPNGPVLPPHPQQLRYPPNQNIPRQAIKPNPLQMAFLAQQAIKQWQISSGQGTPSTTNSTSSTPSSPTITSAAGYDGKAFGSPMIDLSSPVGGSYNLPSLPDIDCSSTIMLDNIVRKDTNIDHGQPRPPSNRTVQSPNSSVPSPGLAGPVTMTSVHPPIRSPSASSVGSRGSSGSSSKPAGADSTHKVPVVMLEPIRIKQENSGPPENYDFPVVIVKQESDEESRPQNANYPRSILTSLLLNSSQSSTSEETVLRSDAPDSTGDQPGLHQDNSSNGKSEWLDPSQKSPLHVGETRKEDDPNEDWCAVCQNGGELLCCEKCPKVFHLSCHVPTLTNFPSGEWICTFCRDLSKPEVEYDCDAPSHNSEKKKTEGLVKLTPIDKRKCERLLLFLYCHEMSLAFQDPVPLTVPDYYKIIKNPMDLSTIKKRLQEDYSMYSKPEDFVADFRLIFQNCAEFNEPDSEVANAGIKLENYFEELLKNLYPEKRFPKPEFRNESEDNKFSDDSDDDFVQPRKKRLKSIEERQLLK

Chain of Tyrosine-protein kinase ABL1 (Homo sapiens) (P00519 whole entry): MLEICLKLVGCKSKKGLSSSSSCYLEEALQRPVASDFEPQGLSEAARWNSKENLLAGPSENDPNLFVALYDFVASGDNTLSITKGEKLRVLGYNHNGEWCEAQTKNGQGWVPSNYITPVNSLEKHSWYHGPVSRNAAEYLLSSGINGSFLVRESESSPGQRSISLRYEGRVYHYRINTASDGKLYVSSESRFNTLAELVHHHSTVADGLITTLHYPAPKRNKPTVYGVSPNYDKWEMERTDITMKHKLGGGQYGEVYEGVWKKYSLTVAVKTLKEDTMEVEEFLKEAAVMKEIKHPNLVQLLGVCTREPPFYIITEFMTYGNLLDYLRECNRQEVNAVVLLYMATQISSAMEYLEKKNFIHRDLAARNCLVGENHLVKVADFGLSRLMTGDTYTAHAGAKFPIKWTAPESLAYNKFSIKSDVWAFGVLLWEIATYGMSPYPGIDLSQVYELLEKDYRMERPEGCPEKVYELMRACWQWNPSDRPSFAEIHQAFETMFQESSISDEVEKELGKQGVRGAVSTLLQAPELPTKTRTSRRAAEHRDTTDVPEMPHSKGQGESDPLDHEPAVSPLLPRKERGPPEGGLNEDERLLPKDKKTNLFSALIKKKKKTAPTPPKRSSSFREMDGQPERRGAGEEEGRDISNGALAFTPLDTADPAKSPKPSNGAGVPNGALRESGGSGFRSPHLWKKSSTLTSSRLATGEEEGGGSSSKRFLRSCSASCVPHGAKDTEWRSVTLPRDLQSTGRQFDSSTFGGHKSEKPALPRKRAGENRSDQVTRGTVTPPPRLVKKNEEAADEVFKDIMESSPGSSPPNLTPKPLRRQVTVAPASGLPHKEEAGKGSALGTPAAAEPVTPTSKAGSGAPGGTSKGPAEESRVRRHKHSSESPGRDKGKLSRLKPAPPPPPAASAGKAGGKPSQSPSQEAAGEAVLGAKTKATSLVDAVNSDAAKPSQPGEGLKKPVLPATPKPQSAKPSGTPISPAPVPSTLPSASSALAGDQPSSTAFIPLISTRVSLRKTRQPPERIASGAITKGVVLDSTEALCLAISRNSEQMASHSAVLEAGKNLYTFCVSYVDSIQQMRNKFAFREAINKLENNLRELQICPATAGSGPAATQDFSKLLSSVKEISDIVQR
Chain of Glycogen synthase kinase-3 beta (Homo sapiens) (P49841 whole entry, looked up): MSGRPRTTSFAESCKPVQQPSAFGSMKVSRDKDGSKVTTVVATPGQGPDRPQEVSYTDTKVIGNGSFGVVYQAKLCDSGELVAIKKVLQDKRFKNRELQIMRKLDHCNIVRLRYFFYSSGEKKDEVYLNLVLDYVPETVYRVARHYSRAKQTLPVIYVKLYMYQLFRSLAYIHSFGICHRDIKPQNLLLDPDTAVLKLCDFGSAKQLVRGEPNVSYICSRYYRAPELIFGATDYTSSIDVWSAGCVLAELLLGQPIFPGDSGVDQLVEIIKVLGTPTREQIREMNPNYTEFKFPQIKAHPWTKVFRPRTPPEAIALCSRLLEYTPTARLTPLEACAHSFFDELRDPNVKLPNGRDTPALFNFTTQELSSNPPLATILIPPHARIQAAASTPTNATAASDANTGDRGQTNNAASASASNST

Regarding `Cc1cc(/N=N/c2ccc3c(c2)CCC(=O)N3)c(N)cc1O`, the shift in melting temperature (ΔTm) in test [1] is 2.28 °C; in test [2], -0.4 °C; in test [3] it was -0.28 °C; in test [4], 0.68 °C; in test [5], -0.3 °C; in test [6], 0.09 °C. Further, the ΔTm in test [7] was -0.6 °C; in test [8] it was -0.66 °C.
As for `O=C(NCC1CCOCC1)c1n[nH]cc1NC(=O)c1c(F)cccc1F`, the ΔTm is 0.15 °C in test [1]; -2 °C in test [2]; 3.53 °C in test [3]; 1.77 °C in test [4]; 14.4 °C in test [5]; 0.1 °C in test [6]. Besides, the thermal shift (ΔTm) in test [7] is 1.73 °C; in test [8], -0.72 °C.
Turning to `COc1ccc(-c2ccc(-c3cn(C(=O)N4CCCCC4c4ccccc4)nn3)cc2)cc1` (stereo unspecified), the ΔTm is 0.38 °C in test [1]; -2.64 °C in test [2]; 0.04 °C in test [3]; -0.53 °C in test [4]; -1.61 °C in test [5]; -0.45 °C in test [6]. Further, the shift in melting temperature (ΔTm) in test [7] is -1.09 °C; in test [8] it was -0.5 °C.
Consider `CC(C)(CNC(=O)c1cccc(-c2noc(C(F)(F)F)n2)c1)c1coc(-c2ccccc2)n1`, for which the ΔTm in test [1] is 0.61 °C; in test [2] it was -3.84 °C; in test [3], 0.39 °C; in test [4], 0.45 °C; in test [5], -8.42 °C; in test [6] it was -3.6 °C. For the same molecule, the ΔTm in test [7] was -2.8 °C; in test [8] it was -1.82 °C.
On to `O=C(O)CCNc1cc(N2CCc3ccccc3CC2)nc(-c2cccnc2)n1`, for which the ΔTm was 0.76 °C in test [1]; -1.28 °C in test [2]; 0.04 °C in test [3]; 0.2 °C in test [4]; -0.02 °C in test [5]; -0.29 °C in test [6]. Moreover, the ΔTm is 2.29 °C in test [7] and -0.51 °C in test [8].
Take `Cc1cc(N2C[C@@H](C)N[C@@H](C)C2)ncc1-c1ccc(-c2nc3c(ccn3C)c(=O)[nH]2)cc1`: the shift in melting temperature (ΔTm) in test [1] is 1.3 °C; in test [2], -0.52 °C; in test [3], 0.78 °C; in test [4], 0.59 °C; in test [5] it was 0.66 °C; in test [6], 0.08 °C. The thermal shift (ΔTm) in test [7] was -1.4 °C; in test [8], 0.61 °C.
Take `O=C(O)C1CCCN(CCC=C(c2ccccc2)c2ccccc2)C1` (stereo unspecified): the shift in melting temperature (ΔTm) in test [1] was 0.13 °C; in test [2], -2.59 °C; in test [3] it was 0 °C; in test [4], -0.19 °C; in test [5], -0.66 °C; in test [6], 0.13 °C. The results for the ΔTm in test [7] and in test [8] were -2.34 °C and -1.2 °C, respectively.
On to `CCCCOc1c(OC)cc(C(=O)NCC2(N(C)C)CCOCC2)cc1OC`, for which the ΔTm in test [1] was 0.07 °C; in test [2] it was 0.11 °C; in test [3] it was 0.02 °C; in test [4], -0.36 °C; in test [5], -1.71 °C; in test [6], 0.03 °C. The ΔTm in test [7] was -2.39 °C; in test [8], -0.41 °C.
`N#C[C@@H]1C[C@@H]2C[C@@H]2N1C(=O)[C@@H](N)C12CC3CC(CC(O)(C3)C1)C2`: the shift in melting temperature (ΔTm) is 0.22 °C in test [1]; 0.38 °C in test [2]; 0.24 °C in test [3]; -0.14 °C in test [4]; -0.19 °C in test [5]; 0.33 °C in test [6]. In addition, the thermal shift (ΔTm) was -2.27 °C in test [7] and 1.46 °C in test [8].
As for `CC(=O)N[C@@H](CC(=O)O)C(=O)N[C@@H](CC(N)=O)C(=O)N[C@@H](CC(C)C)C(=O)N[C@H](C=O)CC(=O)O`, the ΔTm in test [1] was 0.21 °C; in test [2] it was -3.48 °C; in test [3], 0.27 °C; in test [4], -0.23 °C; in test [5], -0.99 °C; in test [6] it was 0.1 °C. Moreover, the shift in melting temperature (ΔTm) in test [7] is -0.95 °C; in test [8], 0.8 °C.
As to `CCS(=O)(=O)Cc1cnc(Oc2ccc(F)cc2F)c(-c2cc(C)c3c(=O)[nH]ccn23)c1`, the ΔTm is 0.69 °C in test [1]; 14.7 °C in test [2]; 0.81 °C in test [3]; -0.35 °C in test [4]; 1.96 °C in test [5]; 0.23 °C in test [6]. Besides, the ΔTm is -0.65 °C in test [7] and 0.45 °C in test [8].
For `CCCc1nc(C)c2c(=O)nc(-c3cc(S(=O)(=O)N4CCN(CC)CC4)ccc3OCC)[nH]n12`, the thermal shift (ΔTm) in test [1] was 0.09 °C; in test [2] it was 1.95 °C; in test [3], 1 °C; in test [4], 0.05 °C; in test [5], -1.14 °C; in test [6] it was 0.18 °C. Moreover, the shift in melting temperature (ΔTm) in test [7] is -2.18 °C; in test [8], 1.86 °C.
For the molecule `Cc1nn2c(nc(O)c3cccnc32)c1C#N`, the thermal shift (ΔTm) in test [1] was 0.68 °C; in test [2], -3.07 °C; in test [3], 0.02 °C; in test [4] it was -0.11 °C; in test [5] it was -0.51 °C; in test [6], 0.18 °C. Further, the ΔTm in test [7] is -2.1 °C; in test [8], 1.17 °C.
For `CC(C)Oc1ccc2c(=O)[nH]c3sccc3c2c1`, the ΔTm in test [1] is 2.81 °C; in test [2] it was -1.93 °C; in test [3] it was 0.87 °C; in test [4] it was 1.82 °C; in test [5], 0.89 °C; in test [6] it was 0.11 °C. Moreover, the ΔTm in test [7] is -0.48 °C; in test [8], -0.42 °C.
Consider `CCCN1CCN(c2ccc(C(=O)NC3(C(=O)NCC#N)CCCCC3)cc2)CC1`, for which the ΔTm in test [1] was 0.17 °C; in test [2] it was -1.33 °C; in test [3], 0.57 °C; in test [4] it was 0.09 °C; in test [5] it was -0.34 °C; in test [6] it was -0.16 °C. Moreover, the shift in melting temperature (ΔTm) was -0.29 °C in test [7] and -0.56 °C in test [8].
`COc1cc2c(NC3CCN(CC4CCCCC4)CC3)nc(N3CCCN(C(C)C)CC3)nc2cc1OCCCN1CCCCC1`: the ΔTm is 0.33 °C in test [1]; -0.97 °C in test [2]; 0.51 °C in test [3]; 0.17 °C in test [4]; -0.33 °C in test [5]; -0.16 °C in test [6]. Also, the values for the ΔTm in test [7] and in test [8] were -0.14 °C and -0.74 °C, respectively.
For the molecule `CCCCCCCC(=O)N[C@H](CN1CCCC1)[C@H](O)c1ccc2c(c1)OCCO2`, the ΔTm in test [1] is 0.07 °C; in test [2], -0.36 °C; in test [3], -0.06 °C; in test [4] it was -0.32 °C; in test [5] it was -0.11 °C; in test [6] it was 0.14 °C. Also, the figures for the thermal shift (ΔTm) in test [7] and in test [8] were -1.58 °C and -0.39 °C, respectively.
Regarding `CC/C(=C(/CC)c1ccc(O)cc1)c1ccc(O)cc1`, the ΔTm in test [1] was -0.96 °C; in test [2], -4.78 °C; in test [3], -5.57 °C; in test [4], -0.81 °C; in test [5] it was -3.54 °C; in test [6], -12.2 °C. Also, the figures for the shift in melting temperature (ΔTm) in test [7] and in test [8] were -1.78 °C and 1.49 °C, respectively.
Regarding `CC(=O)N[C@@H](CCCCNC(=O)CSCCNC(=O)CCNC(=O)[C@H](O)C(C)(C)COP(=O)(O)OP(=O)(O)OC[C@H]1O[C@@H](n2cnc3c(N)ncnc32)[C@H](O)[C@@H]1OP(=O)(O)O)C(N)=O`, the ΔTm was 0.23 °C in test [1]; -2 °C in test [2]; -0.07 °C in test [3]; -0.41 °C in test [4]; -0.08 °C in test [5]; -0.01 °C in test [6]. Besides, the thermal shift (ΔTm) in test [7] is -0.37 °C; in test [8], 1.51 °C.
With `CC(C)(O)c1ccc(-c2nc3c(F)cc(F)cc3c(=O)[nH]2)cc1`, the ΔTm in test [1] was 1.34 °C; in test [2], -1.77 °C; in test [3], -0.55 °C; in test [4] it was 1.05 °C; in test [5] it was -2.12 °C; in test [6], -4.92 °C. The thermal shift (ΔTm) in test [7] was -0.15 °C; in test [8], -1.14 °C.
Take `CCCCCCNC(=O)n1cc(Cl)c(=O)n(C(=O)OCC(C)C)c1=O`: the thermal shift (ΔTm) in test [1] was 0.44 °C; in test [2], -0.35 °C; in test [3], 0.16 °C; in test [4], -0.34 °C; in test [5], -0.76 °C; in test [6], -0.05 °C. The thermal shift (ΔTm) in test [7] was -0.58 °C; in test [8], 0.93 °C.
As for `CC(C)(O)c1ccc(N2Cc3c(ccnc3-c3ccc(F)cc3OCC(F)(F)F)C2=O)cc1`, the thermal shift (ΔTm) was 1.61 °C in test [1]; -2.56 °C in test [2]; -1.07 °C in test [3]; 0.07 °C in test [4]; 0.38 °C in test [5]; -10.3 °C in test [6]. Further, the results for the ΔTm in test [7] and in test [8] were 1.43 °C and -1.06 °C, respectively.
